# G9a inh: blocks human histone lysine methyltransferase G9a | Q96KQ7 | G9a H3K9 monomethylation, AlphaScreen, 2 h | Potency, µM (titrated, usually from 102 µM), for the others: at the highest dose activity, negative = inhibition, actives largely listed as inhibitors | 350,000 compounds, 8.8% hits | AID 504332; further: on the % scale 0 is the no-effect control and ±100 the full control effect; nearly all actives have a fitted effect of over 75% in size
# Target sequence (Q96KQ7 913-1193 limits assumed): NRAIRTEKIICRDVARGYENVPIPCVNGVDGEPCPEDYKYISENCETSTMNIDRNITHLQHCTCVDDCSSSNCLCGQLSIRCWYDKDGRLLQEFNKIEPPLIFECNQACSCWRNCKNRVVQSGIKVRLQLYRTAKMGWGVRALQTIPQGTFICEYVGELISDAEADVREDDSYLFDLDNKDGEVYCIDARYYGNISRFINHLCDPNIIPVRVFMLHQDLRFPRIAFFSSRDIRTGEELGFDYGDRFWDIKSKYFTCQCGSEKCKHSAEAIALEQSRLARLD
#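 Methyltransferase reactions run at room temperature for 2 h (20 nM enzyme, 500 nM biotin-H3K9 peptide, 20 uM SAM) after a 15 min compound preincubation; product detected by AlphaScreen beads and anti-H3K9me1 antibody.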
# JMJD2A Tudor inh: blocks the human JMJD2A Tudor domain; Potency, µM (top dose mostly 114 µM), for inactives: at the highest dose activity change, negative = inhibition, hits mostly inhibitors; 390,000 compounds, 4.4% hits; AlphaScreen JMJD2A-Tudor / H3K4me3 peptide binding; O75164; further: on the % scale 0 is the no-effect control and ±100 the full control effect; nearly all actives have a fitted effect of over 50% in size
# HP1b chromo inh: HP1-beta chromodomain-methylated histone interaction inhibition; AID 540317; AlphaScreen HP1-beta / biotin-H3K9me3 peptide binding; Potency, µM (highest dose often 114 µM), for inactives: top-dose activity change, negative = inhibition, most hits filed as inhibitors; 390,000 compounds, 0.56% hits; P83916; further: nearly all actives have a fitted effect of over 70% in size
# Target sequence (P83916 whole entry, looked up): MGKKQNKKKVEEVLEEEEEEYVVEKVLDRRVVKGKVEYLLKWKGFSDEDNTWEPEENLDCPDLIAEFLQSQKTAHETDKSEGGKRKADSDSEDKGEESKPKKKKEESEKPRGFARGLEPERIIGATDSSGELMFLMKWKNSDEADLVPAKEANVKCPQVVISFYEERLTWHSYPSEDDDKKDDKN
#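 Compound inhibition of the preformed complex between 50 nM HP1-beta and 50 nM biotinylated H3K9me3 peptide was read by AlphaScreen. Buffer was PBS pH 7.4 with 0.01% Tween-20. Incubations ran 30 min at room temperature, with 10 ug/mL donor/acceptor beads.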
# Sfp PPTase inh: blocks B. subtilis Sfp PPTase activity; Q9F4F7; Biochemical Sfp PPTase activity, qHTS; Potency, µM, without a hit: largest response in the series, negative = inhibition, most hits filed as inhibitors; 310,000 compounds, 3.5% hits; AID 1490;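 further: the enzyme is Sfp with the accession as filed and its product quenches rhodamine fluorescence; 0% = enzyme reaction without inhibitor and -100% = no enzyme wells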
#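 Fluorescence-quenching assay with 15 nM Sfp, 5 uM rhodamine-CoA and 12.5 uM BHQ-2-labelled ybbR peptide in pH 7.6 Hepes/MgCl2 buffer. Enzyme was pre-incubated with compound for 15 min at room temperature. Rate was taken from the 30-min fluorescence change (525/598 nm).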
# BAZ2B block: blocks human BAZ2B; AlphaScreen BAZ2B-H3K14Ac peptide displacement; Potency, µM (highest dose often 114 µM), for the others: at the highest dose activity change, negative = inhibition, actives largely listed as inhibitors; 360,000 compounds, 4.4% hits; further: on the % scale 0 is the no-effect control and ±100 the full control effect; nearly all actives have a fitted effect of over 60% in size
#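 Compounds, titrated to a top concentration of 110 uM, were incubated 30 min at room temperature with preformed BAZ2B/acetyl-K14 H3 peptide complex (50 nM each). Proximity signal was measured by AlphaScreen after 20 min with beads.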
# L3MBTL1 inh: blocks human L3MBTL1. AlphaScreen L3MBTL1–H3K9me1 peptide binding. Potency, µM (titrated, usually from 57.1 µM), inactives show at the highest dose activity, negative = inhibition, usual class: inhibitors. 230,000 compounds, 0.66% hits. AID 485360; further: on the % scale 0 is the no-effect control and ±100 the full control effect; nearly all actives have a fitted effect of over 60% in size
#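 AlphaScreen assay: L3MBTL1 (50 nM final) was preincubated 30 min at room temperature with biotinylated H3(1-15)K9me1 peptide (75 nM final), then 30 min with library compounds; streptavidin donor and nickel chelate acceptor beads (10 ug/mL final) added, 30 min dark.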
# Starred values were filed as active, the others as inactive; ? = inconclusive; / = no result shown; [ ] = another dose, or the depositor's remark. Compounds with a hit are over-represented: about 12% of the library has one in this group of screens. The call rests on the fitted dose curve; in most records, active means well fitted curve in the direction sought with a large enough effect; inconclusive means small, poorly fitted or top-dose-only effect, or another doubt; inactive means no such curve, though single readings can be large; an effect the other way counts as inactive or inconclusive. Potency means the concentration at half of the fitted maximal effect.
SMILES,G9a inh,JMJD2A Tudor inh,HP1b chromo inh,Sfp PPTase inh,BAZ2B block,L3MBTL1 inh
CCOc1cccc(-c2c(C(=O)N/N=C(\C)c3ccccn3)nnn2-c2nonc2N)c1,/,25µM*,12%[57 µM],32µM*,13µM*,/
CN1CCC(CNC(=O)Nc2csc3ccccc23)CC1,/,-15%,27%,79µM*,-11%,-2%
CCc1ccc(/C=C2/SC(=S)N(CCC(=O)Nc3cccc(C(=O)O)c3)C2=O)cc1,/,50µM*,-4%,-9%,35µM*,/
CN=c1sc(C(=O)Nc2cccc(Cl)c2)cc(=O)n1C,9%[59 µM],45µM*,-5%,0%,8%,2%
COc1ccc(NC(=O)CN(c2ccc(C)cc2)S(=O)(=O)c2cccc3nonc23)cc1OC,?,-33%,6%,/,/,/
N#CCCN1CCN(S(=O)(=O)c2ccc(C#N)cc2)CC1,-20%,-5%,16%,?,3%,1%
COc1ccc(NC(=O)CSc2nnc(-c3cc(C)[nH]n3)n2N)cc1,3%[0.0925 µM],-14%,26%,9%,-18%,/
NS(=O)(=O)c1ccc(NC(=O)CSc2nnc3n2CCCCC3)cc1,/,-11%,35%,/,/,-8%
COC(=O)c1cccnc1Oc1ccccc1,?,1%,44%,11%,-7%,-11%
C=C1C(=O)O[C@@H]2C3OC3(C)CC/C=C(\C)CC[C@@H]12 (stereo not given in full),/,/,/,-1%,/,/
COc1ccccc1CNC(=O)C(Cc1ccccc1)NS(=O)(=O)c1ccc2c(c1)CCN2C(C)=O (stereo not given),0%[59 µM],-5%,28%,/,/,/
CCOC(=O)N1CCN(S(=O)(=O)c2ccc(C(=O)Nc3nnc(C4CC4)o3)cc2)CC1,17%[59 µM],50µM*,51%,16%,22µM*,8%
CCCCNC(=O)c1cc2c(=O)n3cccc(C)c3nc2n1C,2%,/,/,16%,-2%,2%
CO[C@H]1C=CO[C@@]2(C)Oc3c(C)c(O)c4c(O)c(c(C=NN5CCN(C)CC5)c(O)c4c3C2=O)NC(=O)C(C)=CC=C[C@H](C)[C@H](O)[C@@H](C)[C@@H](O)[C@@H](C)[C@H](OC(C)=O)[C@@H]1C,?,?,-22%,?,45µM*,-25%
CN1CCN(C(=O)CCC(=O)O)CC1,/,6%[11.4 µM],68%,13%,-20%,/
N#CC1(NC(=O)COc2ccccc2[N+](=O)[O-])CCCCC1,18µM*,20µM*,?,/,5%,-1%
COC(=O)c1ccccc1NC(=O)Cn1nc(C)c2nn(-c3ccc(Cl)cc3)c(C)c2c1=O,4%[59 µM],-15%,14%[57 µM],/,3%,/
O=C(c1cccc(Cl)c1)N1CCN(C2CCCCC2)CC1,/,7.9µM*,?,0%,?,37%
Cc1ccc(S(=O)(=O)c2nnn3c2nc(NCc2cccs2)c2sccc23)cc1C,0%[59 µM],-26%,6%,/,-29%,/
Nc1ccccc1C(=O)NNc1ncc(C(F)(F)F)cc1Cl,28%,-19%,40%,5%,50µM*,-6%
CCOC(=O)c1sc(N2N=C(C)C(N=Nc3cccc(C)c3)C2=O)nc1C (stereo not given),50µM*,-26%[11.4 µM],-1%,-22%,-33%,/
Cc1ccc(-n2nc(C)c3c(C)c(CCC(=O)NCc4ccccc4Cl)c(C)nc32)cc1,3%[59 µM],-4%,34%,/,0%,/
Cc1ccc(-c2cc(C(=O)N/N=C/c3c(C)nn(-c4ccccc4)c3C)[nH]n2)cc1,-19%[59 µM],/,/,7%,4%,-1%
COc1cccc(/C=N/Nc2ccc(S(=O)(=O)O)cc2)c1O,2.2µM*,-15%,27%,?,?,-20%
COC(=O)c1sc2nc3c(c(-c4cccs4)c2c1N)CCCC3,60%,44%,238%,79µM*,38%,34%
SMILES,G9a inh,JMJD2A Tudor inh,HP1b chromo inh,Sfp PPTase inh,BAZ2B block,L3MBTL1 inh
CN(Cc1ccco1)c1cc(-c2ccc3c(c2)OCO3)ncn1,2%[0.501 µM],/,/,-13%,/,/
C=CC[C@](C)(Nc1ccc(OC)cc1)C(=O)OCC,/,/,/,14%,/,/
COc1ccc(Nc2cc(=O)n(C3CCCCC3)c(=O)[nH]2)c(OC)c1,/,0%,11%,1%,-5%,-1%
O=C(c1cccc(F)c1)N1CCC2(CC1)CN(c1ccccn1)C2,40%[12.7 µM],/,/,-6%,/,/
O=C(Cc1cc(=O)[nH][nH]1)N/N=C/c1cccc(Cl)c1Cl,-4%,-28%,26%,17%,-26%,-2%
CN(C1CCS(=O)(=O)C1)S(=O)(=O)c1ccccc1 (stereo not given),/,-2%,14%,11µM*,-9%,36%
CC1(C(=O)O)CCC2(C)CCC3(C)C(=CC(=O)C4C5(C)CCC(O)C(C)(C)C5CCC43C)C2C1 (stereo not given),-6%[12.7 µM],/,/,3%,/,/
CCOc1ccc(C(=O)Nc2c(C(=O)Nc3ccccc3OC)oc3ccccc23)cc1OCC,-48%[59 µM],-6%,23%,/,-5%,/
CC1=Nc2ccccc2/C1=C\c1nc(-c2ccccc2)oc1O,?,?,5%,-4%,?,/
CSc1ccc(C(=S)N2CCN(CCO)CC2)cc1,10µM*,-8%,-16%,8.9µM*,5%,11%
CCC1CCCCN1C(=O)CCCOc1ccccc1 (stereo not given),11%,14µM*,7%,4%,0%,/
COc1ccc(NC(=O)CSc2nc(-c3ccco3)nc3cc(=O)[nH]n23)cc1,2%[59 µM],-10%,22%,/,79µM*,/
CN(C)c1ncnc2ccc(-c3ccccc3C(F)(F)F)cc12,7%[0.501 µM],/,/,-9%,/,/
CC(C)(C)c1ccc(Cn2ccc(-c3ccc4c(c3)OCO4)n2)cc1,/,32%,?,-1%,3%,23%
COc1ccc(C2C(C(C)=O)=C(O)C(=O)N2CCc2c[nH]c3ccccc23)cc1OC (stereo not given),25µM*,-15%,27%,-6%,-33%,/

# Screening results (PubChem)
